Screening data as filed in PubChem BioAssay.
ELG1 DNA repair: ELG1-dependent DNA repair inhibition. hit rate 2.3% among 330,000. AID 504467. Potency, µM (series often up to 46.1 µM), most hits filed as inhibitors. HEK293T ELG1-luciferase reporter, luminescence, 16 h; DNA damage induced by 5-fluorouridine; further: nearly all actives have a fitted effect of over 55% in size
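Overnight (16 hr) co-exposure of 2,000 cells/well to 5-fluorouridine and compound at 37 °C preceded detection. Luciferase was quantified via ONE-Glo luminescence; loss of signal denotes inhibition.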
NPC1 prom act: activators of NPC1 promoter; Huh7 NPC1 promoter luciferase reporter, 24 h; Potency, µM (top dose mostly 9.22 µM), usual class: activators; hit rate 2.4% among 320,000; AID 485313; further: nearly all actives have a fitted effect of over 60% in size
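Luminescence from an NPC1 promoter-driven luciferase reporter in stably transfected Huh7 cells was measured after 24 h compound treatment at 37 °C, followed by 10 min ambient incubation with luciferase detection reagent.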
Rab9 promoter act: activates the Rab9 promoter; hit rate 2.8% among 320,000; AID 485297; Potency, µM (titrated, usually from 9.22 µM), actives largely listed as activators; Huh7 Rab9 promoter-luciferase reporter, luminescence, 24 h; further: nearly all actives have a fitted effect of over 60% in size
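Cells were plated at 1500 per well in reduced-serum medium with 10% FBS and left 2 h. Compound in DMSO was then added for 24 h at 37 °C. Reporter signal was read by luminescence after 10 min with luciferase detection reagent.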
FLuc modulator: counter-screen for miR-21 project: firefly luciferase inhibitors or activators | AID 588342 | Potency, µM (top dose mostly 57.5 µM), usual class: inhibitors | purified FLuc, Km substrates, luminescence inhibition | hit rate 6.9% among 360,000; further: nearly all actives have a fitted effect of over 55% in size
Target sequence (P08659 whole entry, looked up): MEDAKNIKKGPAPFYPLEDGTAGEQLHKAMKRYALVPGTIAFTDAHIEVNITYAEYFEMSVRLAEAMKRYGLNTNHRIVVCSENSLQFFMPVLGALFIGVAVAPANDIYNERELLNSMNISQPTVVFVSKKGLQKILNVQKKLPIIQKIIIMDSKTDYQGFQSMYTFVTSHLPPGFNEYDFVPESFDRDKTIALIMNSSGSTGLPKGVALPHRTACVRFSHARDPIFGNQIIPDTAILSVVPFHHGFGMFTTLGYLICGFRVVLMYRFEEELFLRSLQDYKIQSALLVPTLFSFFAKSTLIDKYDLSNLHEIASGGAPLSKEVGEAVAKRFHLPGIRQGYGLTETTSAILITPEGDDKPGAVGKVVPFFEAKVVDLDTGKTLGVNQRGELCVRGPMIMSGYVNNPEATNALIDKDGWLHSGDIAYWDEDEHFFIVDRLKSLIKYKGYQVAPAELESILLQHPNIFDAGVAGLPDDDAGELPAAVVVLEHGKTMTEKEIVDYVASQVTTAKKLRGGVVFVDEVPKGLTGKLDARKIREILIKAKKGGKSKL
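Purified P. pyralis luciferase (10nM final) with 10uM D-luciferin and 10uM ATP (Km levels) in 50mM Tris acetate pH 7.5, 10mM Mg acetate, 0.01% Tween-20, 0.05% BSA; qHTS 6-point titration, ~60 µM downward; luminescence read.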
SMN2 splice enh: increases expression of the SMN2 splice variant; HEK293 SMN2-luciferase splicing reporter, luminescence, 30-36 h; Potency, µM (doses to about 46.1 µM), most hits filed as activators; hit rate 2.8% among 210,000; AID 1458; further: nearly all actives have a fitted effect of over 55% in size
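qHTS luciferase splicing reporter: luminescence rises when SMN2 exon 7 is included in transfected HEK293 cells. Compound exposure lasted 30-36 h at 37C, with 4.5 mM final sodium butyrate as control, followed by a ONE-Glo read.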
ELG1 genotox: inducers of genotoxicity in HEK293T ELG1-luciferase cells; Potency, µM (titrated, usually from 46 µM), usual class: activators; HEK293T ELG1-luciferase reporter, luminescence, 16 h; AID 504466; hit rate 1.3% among 330,000; further: nearly all actives have a fitted effect of over 60% in size
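Reporter readout depends on ELG1 protein level, which increases with genetic stress. After 16 hr compound exposure at 37 °C, luciferase activity was quantified using ONE-Glo.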
Hits are given with their value; i = inactive; ? = inconclusive; nt = not tested or not shown; [ ] = dose if it differs, or a comment. Only some compounds are listed: those with a hit (about 9.2% of all), similar ones and a draw of the others. The call rests on the fitted dose curve; in most records, active means well fitted curve in the direction sought with a large enough effect; inconclusive means small, poorly fitted or top-dose-only effect, or another doubt; inactive means no such curve, though single readings can be large; an effect the other way counts as inactive or inconclusive.

SMILES	ELG1 DNA repair	NPC1 prom act	Rab9 promoter act	FLuc modulator	SMN2 splice enh	ELG1 genotox
O=C(Nc1ccc2c(c1)OCO2)c1n[nH]c(=O)c2ccccc12	?	2.8µM	3.5µM	?	nt	?
Cc1ccccc1OCCCn1c(=O)sc2ccccc21	?	?	?	9.53µM	17.8µM	i
CC1C/C(=C\c2cccnc2)C(=O)/C(=C/c2cccnc2)C1 (stereo not drawn)	2.06µM	i	i	i	i[1.84 µM]	i
Cc1ccc(-c2noc(CN3CCC(C(N)=O)CC3)n2)cc1	?	?	?	?	i	i
COc1ccc(Cl)cc1NC(=O)CN(C)C(=O)C12CC3CC(CC(Cl)(C3)C1)C2	18.3µM	i	i	i	nt	i
Cc1cccc(NC(=O)CCCCCn2c(=O)[nH]c3ccsc3c2=O)c1	nt	nt	nt	i	i	nt
Cc1cccc(C(=O)O/N=C2\CCCc3ccccc32)c1	?	?	i	0.67µM	i	i
O=C(O)c1ccc(N/N=C2/CCCc3ccccc32)cc1	?	3.2µM	2.5µM	9.5µM	nt	?
CC1CCc2nc(NC(=O)Nc3ccc4c(c3)OCO4)sc2C1 (stereo not drawn)	?	3.16µM	2.51µM	1.35µM	nt	?
COc1ccc(CCNC(=O)C2CCCN2S(=O)(=O)c2cccc3nsnc23)cc1OC (stereo not drawn)	i	i	i	i	nt	i
Cn1nnc(NC(=O)c2ccc(C(C)(C)C)cc2)n1	?	3.2µM	1.6µM	3.4µM	22µM	?
O=C(NC1CCCC1)c1n[nH]c2ccccc12	?	3.2µM	2.8µM	24µM	nt	?
Cc1sc2nc(SCC(=O)Nc3ccc(S(=O)(=O)NCCCC(=O)O)cc3)[nH]c(=O)c2c1C	i	i	i	17µM	nt	i
Cc1ccc(SCCC(=O)OC(C)C(=O)Nc2ccccc2)cc1 (stereo not drawn)	i	i	i	i	nt	i
CCOC(=O)COc1ccccc1C1Nc2ccccc2C(=O)N1c1cccc(Cl)c1 (stereo not drawn)	?	?	2.82µM	i	20µM	?
O=C(OCC(=O)N1CCCCCC1)c1ccc(F)cc1F	?	i	3.5µM	13µM	nt	i
Cc1ccc(OC(=O)c2ccc3nc(C)sc3c2)cc1	?	0.79µM	0.63µM	2.4µM	14µM	2.9µM
CC(=O)c1ccc(NC(=O)N2CCc3ccccc3C2)cc1	?	i	?	?	22µM	i
O=C(c1cc2ccccc2oc1=O)N(Cc1ccco1)C1CCS(=O)(=O)C1 (stereo not drawn)	?	?	?	15.1µM	i	18.4µM
Cc1oc(-c2ccccc2F)nc1CS(=O)(=O)CC(=O)NCCc1ccc(Cl)cc1	nt	nt	nt	i	i	nt
Cc1ccc(N=Cc2ccc(N(C)C)cc2)cc1C	i	i	i	0.953µM	i	i
Cc1ccc(CSc2nnc(C)c(=O)[nH]2)cc1	?	i	i	17µM	i	i
Cc1ccc(S(=O)(=O)N2CCOCC2)cc1NC(=O)CSc1nnc2cc(C)c3ccccc3n12	18µM	i	i	?	i	i
CC(=O)Nc1ccccc1OCc1cc(=O)n2c3c(sc2n1)CCCC3	nt	nt	nt	i	i	nt
Cc1cc(N(C)C)nc(Nc2ccccc2)n1	15µM	i	i	?	nt	i
SMILES	ELG1 DNA repair	NPC1 prom act	Rab9 promoter act	FLuc modulator	SMN2 splice enh	ELG1 genotox
O=C(/C=C/c1ccc(S(=O)(=O)N2CCOCC2)cc1)N1CCN(c2ccccc2)CC1	?	i	i	i	i	i
COc1ccccc1NC(=O)Cn1c(=O)n(CC(=O)NCc2ccccc2Cl)c(=O)c2sccc21	nt	nt	nt	i	i	nt
CCN1C(=O)/C(=C2/C=Cc3ccccc3N2C)OC1=S	?	2.5µM	3.5µM	?	?	?
NCCC[C@@H](CC(=O)N[C@@H]1CCCC[C@H]1C(=O)N[C@H](CC(=O)N[C@@H](CCC(=O)O)CC(=O)O)Cc1ccccc1)NC(=O)C[C@H](Cc1c[nH]c2ccccc12)NC(=O)[C@@H]1CCCC[C@H]1N	nt	nt	nt	nt	i	nt
CC1CCN(C(=O)COC(=O)c2ccc3c(c2)OCO3)CC1	?	?	3.5µM	17µM	i	?
CCS(=O)(=O)c1ccc(-c2csc(-c3ccc(Cl)cc3)n2)c(Cl)c1Cl	i	i	i	?	i	18µM
Brc1ccc2c(c1)OCCOCCOc1cc(Br)ccc1OCCOCCOCCO2	21µM	i	i	i	i	i
O=C(O)CCC(=O)Nc1cccc(C(=O)Nc2ccc(Br)cc2)c1	?	i	i	24µM	i	i
Cc1ccc(C)c2[nH]c(=O)c(CN(Cc3ccco3)C(=O)Nc3ccccc3)cc12	5.2µM	i	i	?	i	i
CCOc1ccc(S(=O)(=O)Nc2cccc(-c3ccc(N4CCCCCC4)nn3)c2)cc1	?	i	i	8.49µM	nt	?
COc1ccc(NS(=O)(=O)c2cccc(C(=O)NNC(=O)CNC(=O)c3ccccc3F)c2)cc1	i	i	i	i	nt	i
O=C(Cc1nc2ccccc2[nH]1)c1cccc([N+](=O)[O-])c1	4.1µM	?	i	24µM	nt	i
O=C(Nc1ccccc1C(=O)Nc1nnc(C(F)(F)F)s1)c1ccccc1	4.6µM	i	i	?	nt	i
CCOc1ccccc1OCC(=O)Nc1cccc(S(=O)(=O)NC2=NCCCCC2)c1	?	i	i	i	nt	i
Cc1ccccc1OCc1nc2ccccc2n1Cc1ccccc1Cl	nt	nt	nt	?	i	nt
CCOC(=O)C(=CN=C(N)Nc1nc2ccccc2o1)C(=O)OCC	?	?	?	i	nt	?
COc1ccc(CNC(=O)c2ccc3c(c2)nc2n3CCCCC2)cc1	nt	nt	nt	16.9µM	nt	nt
Cc1ccc(C)c(NC(=O)c2cc(-c3cccnc3)nc3ccccc23)c1	?	i	i	i	i	i
O=C(CN1CCN(c2ccccn2)CC1)Nc1ccc(OC(F)(F)F)cc1	i	i	i	i	nt	i
CCC(C)Cn1c(C(C)C)nc2ccccc21 (stereo not drawn)	i	i	i[1.84 µM]	i	i	i
COc1ccc(OC)c(S(=O)(=O)NCC(=O)NC2CCCc3ccccc32)c1 (stereo not drawn)	i	i	i	i	nt	i
Cc1cc(C(=O)Nc2nnc(-c3ccccc3)s2)no1	?	i	?	27µM	i	i
CC1Cc2cc(S(=O)(=O)NCc3ccc(Cl)cc3)ccc2N1C(=O)C1CCC1 (stereo not drawn)	nt	nt	nt	i	nt	nt
C=C(C)C(=O)/C=C/c1ccc(C(F)(F)F)cc1	nt	nt	nt	nt	i	nt
CC(C)(C)OC(=O)C(Cc1ccc(OC(C)(C)C)cc1)NC(=O)CNC(=O)OCc1ccccc1 (stereo not drawn)	8.2µM	i	i	i	i	i
SMILES	ELG1 DNA repair	NPC1 prom act	Rab9 promoter act	FLuc modulator	SMN2 splice enh	ELG1 genotox
Nc1c(C(=O)NCc2ccco2)c2nc3ccccc3nc2n1CCc1ccccc1F	i	i	i	i	i	i
Cc1nn(-c2ccccc2)c(C)c1C(=O)OCC(=O)N(C)c1c(N)n(Cc2ccccc2)c(=O)[nH]c1=O	i	i	i	i	nt	i
Cc1cccc(C)c1NC(=O)CCC(=O)N1Cc2ccccc2Oc2ncccc21	nt	nt	nt	i	nt	nt
COc1ccc(NC(=O)C(C)N2c3cccc4cccc(c34)S2(=O)=O)cc1OC (stereo not drawn)	7.3µM	i	i	i	i	i
COc1ccc(CCNC(=O)Cn2nnc(C(=O)Nc3ccc(Br)cc3)c2N)cc1OC	?	i	i	9.53µM	nt	i
CCn1cc(Br)c(C(=O)NN)n1	?	?	i	i	i	i
CCOc1ccccc1CN1CCCC(CNC(=O)Cc2ccc(OC)cc2)C1 (stereo not drawn)	?	i	i	i	nt	i
